D2 PAM-1 – human D2 receptor positive allosteric modulation. DiscoveRx D2 beta-arrestin cells, luminescence, 90 min; 100% = 57 uM dopamine signal. AID 624464. 360,000 compounds, 0.23% hits. potentiation, % (no concentration beside the values). P14416; in the data active = potentiation above about 50%
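PathHunter beta-arrestin assay in DiscoveRx D2 cells. Compounds were added with an EC20 of dopamine (50 nM final) for 90 min at 37 deg C. Luminescence was read 1 h after detection reagent, with 57 uM dopamine as the EC100 control.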
B2AR arrestin – recruits beta-arrestin to the human beta2-adrenergic receptor. P07550. beta-arrestin recruitment to beta2AR, cell-based reporter. Potency, µM (doses to about 46.1 µM), without a hit: at the highest dose activation, most hits filed as activators. 330,000 compounds, 0.02% hits. AID 492947; active = well fitted activation curve with a large enough effect;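 also: potency is read from the fitted curve at half-maximal effect; 0% = DMSO controls and full agonism = EC100 isoproterenol or metaproterenol; nearly all actives have a fitted effect of over 65% in size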
Target sequence (P07550 whole entry, looked up): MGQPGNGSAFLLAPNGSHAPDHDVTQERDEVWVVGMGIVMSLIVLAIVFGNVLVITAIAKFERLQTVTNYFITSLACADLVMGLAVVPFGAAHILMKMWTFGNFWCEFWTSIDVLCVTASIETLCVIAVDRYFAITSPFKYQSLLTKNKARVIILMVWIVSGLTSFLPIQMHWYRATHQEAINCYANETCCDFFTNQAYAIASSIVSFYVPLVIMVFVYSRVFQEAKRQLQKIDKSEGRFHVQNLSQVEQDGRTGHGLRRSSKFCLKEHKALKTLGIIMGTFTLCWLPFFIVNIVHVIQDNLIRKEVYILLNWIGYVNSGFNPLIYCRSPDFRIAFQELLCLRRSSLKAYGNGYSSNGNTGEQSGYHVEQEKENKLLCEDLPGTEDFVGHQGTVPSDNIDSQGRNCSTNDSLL
D2 ag-1 – activates the human D2 dopamine receptor. P14416. 360,000 compounds, 0.084% hits. DiscoveRx PathHunter D2 beta-arrestin, luminescence, 90 min; 100% = 57 uM dopamine signal. activation, % (no concentration beside the values). AID 624465; in the data active = activation above about 40%
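Agonist mode: compounds alone added to overnight-plated D2 PathHunter cells for 90 min at 37 C, with 57 uM final dopamine (EC100) defining full response. Beta-arrestin recruitment detected by chemiluminescent reagent, read after 1 h at ambient temperature.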
D2 ag-2 – activates the human D2 dopamine receptor; AID 485358; P14416; 340,000 compounds, 0.53% hits; activation, % at 2 µM; HEK293 T-REx D2 cells, calcium flux agonist mode;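 active = activation over 3 SD above normal in the single-dose calcium agonist read, cut at about 30% in these data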; also: 0% is about no effect
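Tetracycline-induced HEK293 T-REx cells with force-coupled D2 receptor, plated overnight at 30 C, loaded with no-wash calcium dye. After a 10 s baseline, compound was pin-added and calcium flux read kinetically for 180 s; calcium rises flagged agonists.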
D2 antagonist – antagonists of human D2 dopamine receptor. P14416. AID 485344. 340,000 compounds, 2% hits. HEK293 TREx D2 cells, calcium flux, dopamine EC80. inhibition, % at 10 µM; in the data active = inhibition above about 30%; inactive = below that, where a call was filed; also: 0% is about no effect
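Measurement of antagonist activity uses fluorescent calcium dye in inducible HEK293 T-REx D2 cells: 10 s baseline, compound addition with 180 s read, EC80 dopamine addition with a further 180 s read.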
D2 PAM-2 – positively modulates the human D2 dopamine receptor allosterically; HEK293 T-REx D2, calcium flux, EC20 dopamine potentiation; 340,000 compounds, 0.34% hits; potentiation, % at 10 µM; P14416;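 active = potentiation over 3 SD above the plate norm, cut at about 30% in these data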; also: 0% is about no effect
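Tetracycline-induced HEK293 T-REx cells force-coupled to calcium signalling expressed D2; compounds were pin-added after a 10 s baseline, read kinetically 180 s, then an EC20 dopamine challenge followed with a further 180 s calcium read.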
* marks the source's active call; other numbers are inactive results. In the library only some 2.4% were active in any assay of this set; here they are far more common.

How did C=CCc1ccccc1OCC(O)CN1CCN(c2ccccc2F)CC1 (stereo not drawn) do in these assays?
D2 PAM-1: -37; B2AR arrestin: 0%; D2 ag-1: 1; D2 ag-2: 27; D2 antagonist: 66*; D2 PAM-2: -26

Results for CCc1ccc(C(=O)NN(C(=O)c2ccc(CC)cc2)C(C)(C)C)cc1 ?
D2 PAM-1: -16; B2AR arrestin: 0%; D2 ag-1: -2; D2 ag-2: -1; D2 antagonist: 0; D2 PAM-2: 2

What do the screens show for `Cc1ccc(N2CC(C(=O)N3CCC(C(=O)Nc4cccc(Br)c4)CC3)CC2=O)cc1` (stereo not drawn)?
D2 PAM-1: -15; B2AR arrestin: 0%; D2 ag-1: -2; D2 ag-2: 0; D2 antagonist: 39*; D2 PAM-2: 4

What do the screens show for `O=C(Cn1cc(C(=O)c2ccco2)c2ccccc21)NC1CC1`?
D2 PAM-1: -4; B2AR arrestin: -1%; D2 ag-1: -3; D2 ag-2: 0; D2 antagonist: -8; D2 PAM-2: -4

Results for CCCCNC(=O)Nc1ccc2c(c1)N(C)C(=O)c1ccccc1S2 ?
D2 PAM-1: -15; B2AR arrestin: -1%; D2 ag-1: -1; D2 ag-2: 1; D2 antagonist: 46*; D2 PAM-2: -17

What do the screens show for `CN1/C(=C\C(=O)C(F)F)C(C)(C)c2ccccc21`?
D2 PAM-1: -12; B2AR arrestin: 0%; D2 ag-1: 1; D2 ag-2: 0; D2 antagonist: 47*; D2 PAM-2: -4

Results for CC1(C)O[C@@H]2[C@H](O1)[C@@H](CO)O[C@H]2n1cc(Br)c(=O)[nH]c1=O ?
D2 PAM-1: 0; B2AR arrestin: 0%; D2 ag-1: -11

What do the screens show for `N#CC1=C(N)OC2=C(CC/C2=C\c2ccc(F)cc2)C1c1ccc(F)cc1` (stereo not drawn)?
B2AR arrestin: 4%; D2 ag-2: 40*; D2 antagonist: 37*; D2 PAM-2: -5

What do the screens show for `CCOC(=O)CSc1ncc(OC)c(Sc2ccc(Cl)cc2)n1`?
D2 PAM-1: -9; B2AR arrestin: 0%; D2 ag-1: -3; D2 ag-2: 0; D2 antagonist: 9; D2 PAM-2: 10

Results for O=[N+]([O-])c1ccc(NN=Cc2ccccc2O)nc1 ?
D2 PAM-1: -13; D2 ag-1: -3

What do the screens show for `O=C(Nc1ccc2c(c1)OCO2)c1ccc(S(=O)(=O)N2CCCC2)cc1`?
D2 PAM-1: 5; B2AR arrestin: 0%; D2 ag-1: -2

How did COc1cc(NC(=O)c2cc(-c3ccco3)on2)cc(OC)c1OC do in these assays?
D2 PAM-1: -16; B2AR arrestin: 0%; D2 ag-1: -2; D2 ag-2: -2; D2 antagonist: 33*; D2 PAM-2: -19

Results for O=C(CSCc1ccc(Cl)cc1Cl)Nc1ccc(O)cc1C(=O)O ?
D2 PAM-1: 59*; B2AR arrestin: 0%; D2 ag-1: 12; D2 ag-2: 3; D2 antagonist: 21; D2 PAM-2: 3

How did O=C(N/N=C/c1cccc(Oc2ccccc2)c1)c1cc[n+]([O-])cc1 do in these assays?
D2 PAM-1: -3; B2AR arrestin: -1%; D2 ag-1: -1; D2 ag-2: -1; D2 antagonist: 14; D2 PAM-2: 4

What do the screens show for `N#CC(C(=O)NC1CCCCC1)=C1CCCCCC1`?
D2 PAM-1: -18; B2AR arrestin: 0%; D2 ag-1: -2; D2 ag-2: 0; D2 antagonist: -5; D2 PAM-2: 14

Results for Cc1nc2nc(NCc3ccccc3Cl)[nH]n2c(=O)c1Cc1ccccc1 ?
D2 ag-2: -1; D2 PAM-2: 4

How did Cn1c(N)c(C(=O)CSc2nnnn2-c2ccccc2)c(=O)n(C)c1=O do in these assays?
D2 PAM-1: 1; B2AR arrestin: 0%; D2 ag-1: 2; D2 ag-2: 7; D2 antagonist: 39*; D2 PAM-2: -13

Results for Fc1ccc(-n2cc(CNCCc3cccnc3)c(-c3ccccc3Cl)n2)cc1 ?
D2 PAM-1: -47; B2AR arrestin: 0%; D2 ag-1: -5; D2 ag-2: 1; D2 antagonist: 9; D2 PAM-2: -19

How did COc1ccc(CNC(=O)C2CCCN(S(=O)(=O)c3ccc(-n4cnnn4)cc3)C2)cc1 (stereo not drawn) do in these assays?
D2 PAM-1: 3; B2AR arrestin: 0%; D2 ag-1: -3; D2 ag-2: 1; D2 antagonist: 36*; D2 PAM-2: -16

How did O=S(=O)(Nc1ccccc1N1CCOCC1)c1ccc(F)c(Cl)c1 do in these assays?
D2 PAM-1: -8; B2AR arrestin: -1%; D2 ag-1: 5; D2 ag-2: 0; D2 antagonist: -6; D2 PAM-2: 2

What do the screens show for `COC(=O)c1ccc(C(=O)NC(=S)Nc2nc3c(s2)CCCC3)cc1`?
D2 PAM-1: 10; B2AR arrestin: 0%; D2 ag-1: -1

What do the screens show for `CCN(CC)S(=O)(=O)c1ccc(NC(=O)c2ccc(CN3CCOCC3)cc2)cc1`?
D2 PAM-1: -10; B2AR arrestin: 0%; D2 ag-1: 0; D2 ag-2: 1; D2 antagonist: 8; D2 PAM-2: 30*

Results for CC(=O)N1CCN(c2ccc(NCc3ccc(C)s3)cc2)CC1 ?
D2 PAM-1: 5; B2AR arrestin: 0%; D2 ag-1: inconclusive; D2 ag-2: 1; D2 antagonist: 50*; D2 PAM-2: 12

Results for CCOC(=O)C1=C(CC)Nc2ccccc2N=C1NC(=O)Nc1ccccc1OC ?
D2 PAM-1: -17; B2AR arrestin: 0%; D2 ag-1: -4; D2 ag-2: -1; D2 antagonist: 51*; D2 PAM-2: -26

Results for Cc1ccc(CC(=O)NC2CCN(Cc3ccccc3)CC2)cc1 ?
D2 PAM-1: -12; B2AR arrestin: 0%; D2 ag-1: -2; D2 ag-2: 0; D2 antagonist: -3; D2 PAM-2: -14

How did COCc1cc(C)nc2sc3c(c12)NC(c1ccc(NC(C)=O)cc1)N(c1ccc(C)cc1)C3=O (stereo not drawn) do in these assays?
D2 ag-2: 2; D2 PAM-2: 24

How did CSc1cccc(NC(=O)C2CCCN2S(=O)(=O)c2ccc(Br)s2)c1 (stereo not drawn) do in these assays?
D2 PAM-1: -18; B2AR arrestin: 0%; D2 ag-1: -1; D2 ag-2: 0; D2 antagonist: -6; D2 PAM-2: 10

From PubChem
